The text below walks through data of PubChem BioAssay (NCI).

Test systems include SR leukemia; RPMI-8226 leukemia; OVCAR-8 ovarian; OVCAR-5 ovarian; OVCAR-4 ovarian; SK-OV-3 ovarian; IGROV1 ovarian; OVCAR-3 ovarian; HS 578T breast; NCI/ADR-RES ovarian; T-47D breast; BT-549 breast; MDA-MB-435 melanoma; SW-620 colon; MCF7 breast; HCT-116 colon; HCC-2998 colon; KM12 colon.
What all share (test): NCI-60 one-dose screen, 48 h (100 = growth as untreated, 0 = no growth, -100 = all killed)
Details in all cases: 10 µM unless noted

This is part of a sample that, as a whole, favours compounds with a hit. Of some 83,000 tested, about 20% had one in any assay.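 Results are percent growth after 48 hours of single-concentration exposure. 100 means growth as in untreated cells, lower positive values show inhibition; negative values down to -100 show cell death.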 Values without a mark were called inactive. Activity calls are given as the source filed them. The calls were made as follows: active = growth percent below 10; inactive = the rest.

As to `O=[N+]([O-])c1cccc(-c2nc3sccn3c2-c2ccnc(NCCCNS(=O)(=O)c3cccc(F)c3)n2)c1`, the growth with SR leukemia is 13.2%; in the test with RPMI-8226 leukemia, -32.5% (active); in the test with OVCAR-8 ovarian it was -5.3% (active); with OVCAR-5 ovarian, 66.2%; with OVCAR-4 ovarian, -12.2% (active); with SK-OV-3 ovarian it was 44.6%. For the same compound, the growth in the test on IGROV1 ovarian is 3.18% (active); with OVCAR-3 ovarian, -2.65% (active); in the test with HS 578T breast, 31.2%; in the test with NCI/ADR-RES ovarian, -20.8% (active); in the test with T-47D breast it was -13.4% (active); with BT-549 breast it was -16.8% (active). In addition, the growth is -19.4% (active) with MDA-MB-435 melanoma; 22.9% in the test with SW-620 colon; -18.9% (active) in the test with MCF7 breast; 7.77% (active) in the test with HCT-116 colon; 65.6% with HCC-2998 colon; -10.6% (active) in the test on KM12 colon.
Turning to `CCCCCCCCCCCCCCCC(=O)OCC1OC(n2cnc3c(=S)nc(N)[nH]c32)C(OC(=O)CCCCCCCCCCCCCCC)C1OC(=O)CCCCCCCCCCCCCCC` (centres undefined), the growth in the test on SR leukemia is 11.4%; with RPMI-8226 leukemia, 30.1%; with OVCAR-8 ovarian it was 55.8%; in the test on OVCAR-5 ovarian it was 52.1%; with OVCAR-4 ovarian it was 78.3%; in the test with SK-OV-3 ovarian it was 20.8%. Further, the growth in the test on IGROV1 ovarian is 77.1%; with OVCAR-3 ovarian, 50%; with HS 578T breast, 119%; in the test on NCI/ADR-RES ovarian, 39.4%; with T-47D breast, 41.3%; in the test with BT-549 breast, 53%. Further, the growth is 59.3% with MDA-MB-435 melanoma; 78.6% in the test on SW-620 colon; 35% in the test with MCF7 breast; 32.6% in the test with HCT-116 colon; 53.6% with HCC-2998 colon; 71% in the test on KM12 colon.
`O=C1/C(=C/c2ccc(Cl)c(Cl)c2)CN(C(=O)CCN2CCC(=NO)CC2)C/C1=C\c1ccc(Cl)c(Cl)c1`: the growth in the test on SR leukemia was -14% (active); with RPMI-8226 leukemia, -37.2% (active); in the test on OVCAR-8 ovarian it was -95.5% (active); in the test on OVCAR-5 ovarian, -71.3% (active); in the test on OVCAR-4 ovarian, -96.6% (active); in the test on SK-OV-3 ovarian, -55.7% (active). Moreover, the growth was -63.3% (active) with IGROV1 ovarian; -97.8% (active) in the test on OVCAR-3 ovarian; -28.5% (active) with HS 578T breast; -60.2% (active) in the test with NCI/ADR-RES ovarian; -79.9% (active) in the test on T-47D breast; -87.9% (active) in the test with BT-549 breast. Moreover, the growth is -93.8% (active) in the test with MDA-MB-435 melanoma; -62.9% (active) in the test on SW-620 colon; -53.8% (active) in the test on MCF7 breast; -47.1% (active) with HCT-116 colon; -77.1% (active) in the test with HCC-2998 colon; -80.9% (active) with KM12 colon.
Consider `C/C(=C(/c1ccc(O)cc1)c1ccc(Cl)cc1)c1ccccc1`, for which the growth with SR leukemia was -27.9% (active); in the test with RPMI-8226 leukemia, -45.9% (active); in the test with OVCAR-8 ovarian, -53% (active); with OVCAR-5 ovarian, -85.3% (active); in the test on OVCAR-4 ovarian, -97.4% (active); in the test on SK-OV-3 ovarian, -85.6% (active). The growth was -73.1% (active) with IGROV1 ovarian; -92.5% (active) in the test on OVCAR-3 ovarian; -37.6% (active) in the test on HS 578T breast; -71% (active) in the test with NCI/ADR-RES ovarian; -13.5% (active) in the test with T-47D breast; -78.9% (active) with BT-549 breast. In addition, the growth in the test on MDA-MB-435 melanoma is -93.1% (active); in the test on SW-620 colon, -71.4% (active); in the test on MCF7 breast it was -63.3% (active); in the test on HCT-116 colon, -69.4% (active); in the test on HCC-2998 colon, -74.9% (active); in the test with KM12 colon, -86.2% (active).
Consider `COc1cc(C(=O)/C=C/c2c(C)n([O-])c3ccc(C)cc3[n+]2=O)cc(OC)c1OC`, for which the growth is -35.2% (active) in the test with SR leukemia; -17.3% (active) with RPMI-8226 leukemia; 5.36% (active) in the test on OVCAR-8 ovarian; 78.3% in the test with OVCAR-5 ovarian; 36.9% in the test on OVCAR-4 ovarian; 96% with SK-OV-3 ovarian. The growth in the test on IGROV1 ovarian was 73.7%; in the test with OVCAR-3 ovarian it was 13.2%; with HS 578T breast it was 52.8%; in the test on NCI/ADR-RES ovarian, 81.2%; in the test with T-47D breast, 17.6%; in the test on BT-549 breast, 76.7%. Further, the growth was 60.1% with MDA-MB-435 melanoma; 0.477% (active) in the test on SW-620 colon; 29.4% in the test with MCF7 breast; 15% in the test with HCT-116 colon; 104% with HCC-2998 colon; 34.8% with KM12 colon.
On to `CCCCCCCCCCCCCC(=O)C(C)N` (centres undefined), for which the growth in the test with SR leukemia was -2.57% (active); with RPMI-8226 leukemia it was 31.9%; with OVCAR-8 ovarian it was 89.9%; in the test with OVCAR-5 ovarian, 68.7%; in the test on OVCAR-4 ovarian, 14.3%; in the test on SK-OV-3 ovarian, 72.5%. Besides, the growth was 53.2% in the test on IGROV1 ovarian; 73.6% in the test on OVCAR-3 ovarian; 70.6% with HS 578T breast; 75.8% with NCI/ADR-RES ovarian; -30.2% (active) in the test on T-47D breast; 66.9% with BT-549 breast. The growth in the test with MDA-MB-435 melanoma is 78.5%; in the test on SW-620 colon it was 80.4%; in the test on MCF7 breast, 34%; in the test on HCT-116 colon it was 59.2%; in the test on HCC-2998 colon, 55.1%; with KM12 colon, 22.1%.
Consider `Cc1cc(Cl)ccc1Nc1nc(C(F)(F)F)ccc1C(=O)N/N=C/c1ccc(F)cc1`, for which the growth is -30.8% (active) in the test with SR leukemia; -41.5% (active) in the test with RPMI-8226 leukemia; 23.1% in the test on OVCAR-8 ovarian; 18.6% with OVCAR-5 ovarian; 5.75% (active) in the test on OVCAR-4 ovarian; 21.3% in the test with SK-OV-3 ovarian. Also, the growth with IGROV1 ovarian is 8.97% (active); in the test with OVCAR-3 ovarian, 9.84% (active); in the test with HS 578T breast, 4.52% (active); in the test with NCI/ADR-RES ovarian, 10.5%; with T-47D breast, 28.4%; in the test on BT-549 breast, 3.74% (active). Also, the growth in the test on MDA-MB-435 melanoma is 31.9%; with SW-620 colon, 12.7%; with MCF7 breast, -15.2% (active); in the test with HCT-116 colon, 8.67% (active); in the test on HCC-2998 colon it was 12.4%; with KM12 colon it was 7.78% (active).
`N#Cc1c(N)nc(N)nc1Nc1ccc(Br)cc1`: the growth was 102% with SR leukemia; 97% in the test with RPMI-8226 leukemia; 101% in the test with OVCAR-8 ovarian; 115% with OVCAR-5 ovarian; 94.5% in the test on OVCAR-4 ovarian; 108% with SK-OV-3 ovarian. Besides, the growth in the test on IGROV1 ovarian was 47%; with OVCAR-3 ovarian it was 97.6%; in the test on HS 578T breast, 70.1%; with NCI/ADR-RES ovarian it was 104%; in the test with T-47D breast, 71.4%; in the test with BT-549 breast, 86.2%. Further, the growth in the test with MDA-MB-435 melanoma is 104%; in the test with SW-620 colon it was 105%; in the test with MCF7 breast, 61.6%; in the test with HCT-116 colon it was 137%; with HCC-2998 colon, 110%; in the test on KM12 colon, 93.9%.
